PTPN22 act – LYP phosphatase activators, primary screen, biochemical, DiFMUP fluorescence, 2 µM; recombinant LYP; 0 = plate median, 100 = signal doubled; activation, % at 2 µM; 0.11% of 96,000 active; AID 697, 2007;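 active means activation at 2 µM above a set limit, the mean plus 5 SD, cut at about 37% in these data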
Measles CPE – compounds protecting cells from measles virus cytopathic effect, primary screen, measles RdRp inhibitor project, single point, MLSMR library, absorbance. Measles virus-infected cells, CPE protection. protection (pct of control), % at 4 µM. 1.5% of 140,000 active. AID 841, 2007; in the data active means protection mostly above about 24%, no sharp cut-off; inactive means mostly below about 26%
LYP inh 2 – PTPN22 phosphatase inhibitors, primary screen, biochemical, DiFMUP fluorescence, 2 µM; Tyrosine-protein phosphatase non-receptor type 22 (Homo sapiens), Q9Y2R2; recombinant LYP catalytic domain; inhibition, % at 2 µM; 0.21% of 96,000 active; AID 640, 2007;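 active means inhibition at 2 µM at or above a set limit, the screen mean plus 3 SD, cut at about 24% in these data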
Hits are given with their value; - = inactive; . = not tested or not shown. An excerpt weighted towards active compounds, which were near 1.7% of everything screened.

SMILES	PTPN22 act	Measles CPE	LYP inh 2
Cc1nc(C)c(C(=O)C2=C(O)C(=O)N(CCN3CCOCC3)C2c2cccs2)s1 (stereo not given)	-	-	-
FC(F)(F)c1cccc(Oc2ccc3c(C(F)(F)F)cc(C(F)(F)F)nc3n2)c1	-	-	-
O=C(N/N=C/c1ccco1)C1COc2ccccc2O1 (stereo not given)	.	-	.
O=C(CN1CCN(c2ccc(F)cc2)CC1)NCC1CCCO1 (stereo not given)	-	-	-
O=C(Oc1ccccc1)c1cccc2cccnc12	-	48	-
O=C(COc1ccc(Cl)cc1Cl)Nc1noc2ccccc12	-	-	-
COc1cccc(C2C3=C(N=c4s/c(=C\c5cccc(O)c5)c(=O)n42)c2ccccc2CC3)c1OC (stereo not given)	.	-	.
O=C(c1ccccc1)N1CCc2ccccc21	-	-	-
Cc1cc(C)c2[nH]c(=O)c(CN(CC3CCCO3)C(=S)NCc3ccco3)cc2c1 (stereo not given)	.	-	.
COC(=O)C1=C(C)N(C)C(=O)NC1c1cc(Cl)cc(Cl)c1OC (stereo not given)	-	-	-
COc1cc(/C(C)=N\NC(N)=S)cc(OC)c1OC	.	35	.
Cc1c(Cl)c([N+](=O)[O-])nn1CC(=O)NC(C)C1CC2CCC1C2 (stereo not given)	-	48.4	-
Cc1ccc(OCC(=O)N/N=C/c2ccco2)cc1	-	-	-
C=CCn1c(-c2cccnc2)n[nH]c1=S	.	-	.
CC1CCCCN1Cc1nc2c(c(=O)n(C)c(=O)n2C)n1CCc1ccccc1 (stereo not given)	-	-	-
CCN1C(=O)NC(c2cccnc2)C(C(=O)OC)=C1C (stereo not given)	-	-	-
CCCCCNC(=O)CSC1=N/C(=C\c2ccc(Cl)c(Cl)c2)C(=O)N1CC	-	41.3	-
Cc1cnc(NC(=O)COc2ccccc2)s1	-	-	-
COc1ccc(S(=O)(=O)Nc2ccc(S(=O)(=O)N3CCCCC3)cc2)cc1	-	-	25.1
O=C(N[C@@H](Cc1ccccc1)C(=O)NC1CCCCCC1)c1ccco1	-	-	-
Cc1ccc(N2C(=O)[C@@H]3Cc4ccccc4CN3C2=O)cc1	-	-	-
CC(C)Cn1c(-c2ccc(Cl)cc2)cnc1SCC(=O)N1CCOCC1	-	95	-
CC(C)N1CCC(=NNC(=O)c2ccccc2[N+](=O)[O-])CC1	.	-	.
COc1cc(/C=N/n2c(C)n[nH]c2=S)ccc1OCc1ccc(F)cc1	.	121.8	.
S=c1nn[nH]n1C12CC3CC(CC(C3)C1)C2	-	34	-
SMILES	PTPN22 act	Measles CPE	LYP inh 2
CN1CCN(C(=O)C2CC(c3ccc(F)cc3)=NO2)CC1 (stereo not given)	-	-	-
CCCn1c(SCC(=O)N2c3ccccc3Sc3ccccc32)nc2ccccc21	.	33	.
COc1ccc(C(=O)Nc2ccccc2C(=O)O)cc1Cl	.	-	.
O=C(NCc1ccc2[nH]c3c(c2c1)CCCC3)c1ccc(S(=O)(=O)N2CCCC2)cc1	.	-	.
CC(C)C(=O)NCCc1c[nH]c2ccccc12	.	-	.
Cc1csc(=N)n1CC(=O)N1CCc2ccccc21	-	26.4	-
Cc1cccc(C(=O)N/N=C/c2ccc3c(c2)OCO3)n1	-	-	-
Cc1ccc(N=Cc2c(O)n(C)c(=O)n(C)c2=O)nc1	-	-	-
COc1ccc(Nc2nc3ccccc3n3nnnc23)cc1	-	-	-
Cc1cccc(NC(=O)C2C3C=CC(C4CC34)C2C(=O)O)c1 (stereo not given)	-	49	-
Cc1ccc2nc(NC(=S)NC(=O)c3cccs3)sc2c1	-	-	29.5
O=C(O)C1CCCN1C(=O)Nc1ccc(Cl)cc1 (stereo not given)	.	26.1	.
O=C(N/N=C/c1ccc2c(c1)OCO2)c1sc2cc(Cl)ccc2c1Cl	.	-	.
O=C(CSc1ncc(-c2ccccc2)n1CC1CCCO1)N1CCCCC1 (stereo not given)	.	-	.
O=C(O)c1cccc2cccnc12	-	-	-
N#CC1=C(N)OC2=C(C(=O)CC(c3ccccc3)C2)C1c1cccnc1 (stereo not given)	.	-	.
O=C(CCl)Nc1cccc(-c2cnc3ccccc3n2)c1	-	-	-
CCOc1ccc(C(C)=O)cc1Cn1nc(C(=O)O)c2ccccc2c1=O	-	50.4	-
Cc1nn(-c2ccccc2)c(Cl)c1/C=N/NC(=O)c1cccnc1	.	44	.
Cc1ccc(-c2nc(CSCC(=O)NCCN3CCN(Cc4ccccc4)CC3)c(C)o2)cc1	-	-	-
O=C(CN1CCN(C(=O)c2ccco2)CC1)Nc1ccccc1-c1ccccc1	-	-	-
COC(=O)C(C)Sc1nc2c(cnn2-c2ccc(C)cc2)c(=O)[nH]1 (stereo not given)	-	58.6	-

Source: PubChem BioAssay
